Most compounds without a hit are left out; they make up all but 1.8% or so of the library.
PME-1 inh – PME-1 (human) inhibition. recombinant PME-1, FP-Rh probe fluorescence polarization. inhibition, % at 5.9 µM. actives 0.53% (n = 320,000);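 active means inhibition above the campaign mean of all compounds plus 3 SD, cut at about 26% in these data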;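 further: competitive labeling of PME-1 active site by serine hydrolase directed probe; 0% = PME-1 with DMSO and 100% = wells lacking PME-1 enzyme; inhibitors block probe labeling so polarization falls and inhibition rises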
Fam108B counter – blocks mouse Fam108B hydrolase in RBBP9 counter-screen; recombinant Fam108B, FP-Rh probe fluorescence polarization; inhibition, % at 9.51 µM; actives 0.33% (n = 300,000);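 active means inhibition above the screen mean inhibition plus 3 SD, computed separately per campaign, cut at about 18% in these data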;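 further: inhibitors lower polarization as less probe binds the enzyme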
PAD4 inh – blocks human protein arginine deiminase 4. Q9UM07. recombinant PAD4, RCA probe fluorescence polarization. inhibition, % at 6.36 µM. actives 0.41% (n = 330,000). AID 485272;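 active means percent inhibition above a cutoff equal to the mean of all tested compounds plus 3 SD, cut at about 15% in these data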;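 further: 0% = PAD4 with RCA probe and DMSO and 100% = probe without PAD4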
LYPLA1 inh – counter-screen for PME1 inhibitors: inhibitors of human LYPLA1; recombinant LYPLA1, FP-Rh probe fluorescence polarization; inhibition, % at 5.9 µM; actives 0.16% (n = 320,000); AID 2174; O75608;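 active means inhibition above the mean of all tested compounds plus 3 SD, set per campaign, cut at about 14% in these data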;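 further: inhibitors block serine hydrolase probe labeling of LYPLA1 so polarization falls; 0% = enzyme with DMSO and 100% = wells lacking LYPLA1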
LYPLA2 counter – counter-screen for PME1 inhibitors: inhibitors of human LYPLA2 | recombinant LYPLA2, FP-Rh probe fluorescence polarization | actives 0.38% (n = 320,000) | AID 2177 | O95372 | inhibition, % at 5.9 µM;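 active means inhibition above the screen-wide mean plus 3 SD, limit set per campaign, cut at about 26% in these data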;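 further: 0% = LYPLA2 with DMSO and 100% = wells lacking LYPLA2 enzyme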
Target sequence (O95372 whole entry, looked up): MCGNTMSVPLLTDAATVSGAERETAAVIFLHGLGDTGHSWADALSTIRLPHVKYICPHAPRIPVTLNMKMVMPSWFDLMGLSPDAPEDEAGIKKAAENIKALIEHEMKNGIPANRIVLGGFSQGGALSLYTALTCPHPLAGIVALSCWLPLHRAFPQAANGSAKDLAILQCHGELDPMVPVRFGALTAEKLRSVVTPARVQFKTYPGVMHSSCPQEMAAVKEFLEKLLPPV
GSTO1 inh – counter-screen for RBBP9 inhibitors: inhibitors of human GSTO1. recombinant GSTO1, activity-based probe fluorescence polarization. inhibition, % at 5.96 µM. actives 1.1% (n = 300,000);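 active means inhibition above the campaign mean inhibition plus 3 SD, cut at about 35% in these data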;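 further: 0% = GSTO1-1 with DMSO and 100% = wells lacking GSTO1-1 enzyme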
Target sequence (P78417 whole entry, looked up): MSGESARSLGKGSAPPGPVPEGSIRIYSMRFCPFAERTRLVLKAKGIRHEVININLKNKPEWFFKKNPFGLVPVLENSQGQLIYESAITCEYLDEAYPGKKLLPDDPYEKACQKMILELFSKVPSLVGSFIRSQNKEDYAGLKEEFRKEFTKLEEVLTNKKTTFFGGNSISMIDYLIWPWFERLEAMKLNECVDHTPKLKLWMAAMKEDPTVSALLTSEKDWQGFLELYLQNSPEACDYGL
LYPLA2 confirm – counter-screen for PME1 inhibitors: confirmation of human LYPLA2 inhibitors | shares compounds with LYPLA2 counter | recombinant LYPLA2, FP-Rh probe fluorescence polarization | inhibition, % at 5.9 µM | actives 72% (n = 1,100) | AID 2232;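 active means mean inhibition across replicates above the hit cutoff set in the primary screen, cut at about 26% in these data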;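 further: blocked labeling of the enzyme by serine hydrolase FP-Rh probe lowers polarization; 0% = enzyme with DMSO and 100% = wells lacking LYPLA2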
LYPLA2 gel ABPP – inhibitors of human LYPLA2. AID 652029. inhibition, % at 20 µM. rhLYPLA2 in mouse brain proteome, gel ABPP FP-Rh. actives 30% (n = 150). shares compounds with LYPLA2 counter;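 active means inhibition of LYPLA2 enzyme probe labeling above about 50%, limit read from the data; inactive means inhibition below that limit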;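 further: loss of FP-Rh probe labeling of the LYPLA2 gel band measured as band density; 0% = DMSO only control band and 100% = blank gel background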
An asterisk follows results filed as active.

What do the screens show for `Cc1cc(Cl)ccc1NC(=O)CCC(=O)N/N=C/c1cc([N+](=O)[O-])ccc1O`?
PME-1 inh: 4.4; Fam108B counter: -1.1; PAD4 inh: -2.2; LYPLA1 inh: -1.1; LYPLA2 counter: 1.3; GSTO1 inh: -3.3

What do the screens show for `O=C(COC(=O)c1ccc([N+](=O)[O-])s1)Nc1ccc(F)cc1`?
PME-1 inh: 7.8; PAD4 inh: -1.2; LYPLA1 inh: 2.4; LYPLA2 counter: 4.8

Results for CO/N=C/c1ccc(N2CCN(C(=O)c3ccc(Cl)cc3Cl)CC2)c([N+](=O)[O-])c1 ?
PME-1 inh: 11.4; Fam108B counter: -3.9; PAD4 inh: -3.8; LYPLA1 inh: 1.9; LYPLA2 counter: 48.1*; GSTO1 inh: -4.5; LYPLA2 confirm: 50.1*

What do the screens show for `CC(=O)N1N=C(c2cccc([N+](=O)[O-])c2)OC1c1ccc(Br)cc1` (centres undefined)?
PME-1 inh: 0.6; Fam108B counter: -0.3; PAD4 inh: 0.6; LYPLA1 inh: 2.7; LYPLA2 counter: 5.0; GSTO1 inh: -5.5

What do the screens show for `COC(=O)CCN1CCc2cc(N=Nc3ccc([N+](=O)[O-])cc3)ccc21`?
PME-1 inh: 5.3; Fam108B counter: -0.2; PAD4 inh: -2.5; LYPLA1 inh: -1.4; LYPLA2 counter: 5.7; GSTO1 inh: -3.5

How did COc1ccc(N2CCN(Cc3nc(-c4ccccc4)no3)CC2)cc1 do in these assays?
PME-1 inh: -5.1; Fam108B counter: 0.1; PAD4 inh: 2.5; LYPLA1 inh: 5.5; LYPLA2 counter: 26.0*; GSTO1 inh: -1.9; LYPLA2 confirm: 15.9

How did COc1ccc(N2CCN(C(=O)c3ccc4c(c3)CCN4S(=O)(=O)c3ccccc3)CC2)cc1 do in these assays?
PME-1 inh: 2.7; Fam108B counter: -0.1; PAD4 inh: -0.1; LYPLA1 inh: -1.2; LYPLA2 counter: 34.6*; GSTO1 inh: -7.5; LYPLA2 confirm: 41.5*

What do the screens show for `O=C(O)CSc1nnc(-c2ccccc2)c(-c2ccccc2)n1`?
PME-1 inh: 2.3; Fam108B counter: -1.3; PAD4 inh: -4.5; LYPLA1 inh: 0.0; LYPLA2 counter: 1.8; GSTO1 inh: 5.0

Results for Cc1ncc([N+](=O)[O-])n1CC(=O)Nc1ccc(F)c(F)c1 ?
PME-1 inh: -6.2; Fam108B counter: 2.0; PAD4 inh: -6.1; LYPLA1 inh: 1.4; LYPLA2 counter: 66.6*; GSTO1 inh: 0.2; LYPLA2 confirm: 59.8*; LYPLA2 gel ABPP: 44.0

How did CCN(CC)C(=O)c1ccc(S(=O)(=O)N2CCC(c3nc4ccccc4s3)CC2)cc1 do in these assays?
PME-1 inh: 7.6; Fam108B counter: 1.5; PAD4 inh: -2.2; LYPLA1 inh: 5.8; LYPLA2 counter: 27.2*; GSTO1 inh: 1.8; LYPLA2 confirm: 15.6

What do the screens show for `COc1ccc(C(=O)COC(=O)CN2C(=O)NC(C)(C)C2=O)cc1OC`?
PME-1 inh: -0.4; Fam108B counter: -1.2; PAD4 inh: -0.3; LYPLA1 inh: 5.9; LYPLA2 counter: 4.8; GSTO1 inh: -4.8

How did COc1ccc(NC(=O)Nc2ccc(F)cc2)c(C)c1 do in these assays?
PME-1 inh: -6.5; Fam108B counter: -1.7; PAD4 inh: -11.4; LYPLA1 inh: -2.6; LYPLA2 counter: 4.6; GSTO1 inh: 20.2

Results for COC(=O)c1cc(NC(=O)c2ccccc2)c(=O)oc1C ?
PME-1 inh: 1.9; Fam108B counter: -3.5; PAD4 inh: 1.3; LYPLA1 inh: -0.8; LYPLA2 counter: 27.1*; GSTO1 inh: 0.8; LYPLA2 confirm: 1.8

What do the screens show for `Cc1cccc(-n2c(C)nc3sccc3c2=O)c1`?
PME-1 inh: 0.9; Fam108B counter: 1.1; PAD4 inh: -0.5; LYPLA1 inh: -0.9; LYPLA2 counter: -2.9; GSTO1 inh: -4.0

High-throughput results (PubChem BioAssay)
